Assay outcomes deposited in PubChem by National Center for Advancing Translational Sciences (NCATS).
IMPase Li cell – qHTS Assay for Identifying the Cell-Membrane Permeable IMPase Inhibitors: Potentiation with Lithium; actives 0.35% (n = 210,000); Potency, µM (highest dose often 59.4 µM), actives largely listed as inhibitors; CHO-M1 cells, IP1 TR-FRET (IP-One), carbachol + lithium; active = well fitted curve in the direction sought with a large enough effect; inconclusive = small, poorly fitted or top-dose-only effect, or another doubt; inactive = no such curve, though single readings can be large; an effect the other way counts as inactive or inconclusive;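 note: IP1 builds up when IMPase is blocked and the TR-FRET signal falls; nearly all actives have a fitted effect of over 50% in size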
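Lithium-sensitised IP1 accumulation assay; M1-expressing CHO cells treated 30 min at 37C with compound. Competitive antibody detection by time-resolved FRET followed a 10 min room-temperature lysis step.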
HPGD block – qHTS Assay for Inhibitors of HPGD (15-Hydroxyprostaglandin Dehydrogenase) | 15-hydroxyprostaglandin dehydrogenase [NAD(+)] (Homo sapiens), P15428 | purified HPGD, NADH fluorescence kinetic, PGE2 substrate | Potency, µM, most hits filed as inhibitors | actives 4.3% (n = 150,000)
Target sequence (P15428 whole entry, looked up): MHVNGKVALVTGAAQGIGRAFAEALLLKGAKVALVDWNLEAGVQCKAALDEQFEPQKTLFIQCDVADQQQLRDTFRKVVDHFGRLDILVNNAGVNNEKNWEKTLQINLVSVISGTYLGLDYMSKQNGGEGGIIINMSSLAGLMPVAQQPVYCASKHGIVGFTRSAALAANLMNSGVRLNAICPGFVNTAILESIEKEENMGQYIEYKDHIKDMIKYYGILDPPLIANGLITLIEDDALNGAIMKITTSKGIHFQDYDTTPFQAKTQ
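NADH formation kinetics: reaction with 30 uM PGE2 and 1 mM NAD+ (final), 20 nM enzyme, Tris-HCl pH 8 with Tween 20, after 15 min compound preincubation at room temperature. Fluorescence change, last versus first of five reads.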
ALDH1A1 inh – qHTS Assay for Inhibitors of Aldehyde Dehydrogenase 1 (ALDH1A1). Purified ALDH1A1, NADH fluorescence, propionaldehyde substrate. Potency, µM (highest dose often 75.3 µM), actives largely listed as inhibitors. actives 7.3% (n = 220,000). AID 1030, 2008
Lamin A splicing – qHTS Assay for Modulators of Lamin A Splicing; HeLa LMNA splicing GFP/RFP minigene ratio, 48 h; Potency, µM (highest dose often 46.1 µM), actives largely listed as inhibitors; actives 0.01% (n = 200,000); AID 1487, 2009; active = well fitted inhibition curve with a large enough effect in the signal ratio, with a control signal flat, not every such curve was filed as active; inconclusive = small, poorly fitted or top-dose-only effect, or effect the other way, or a change in a side signal; the % refers to the signal ratio
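S3 HeLa stable clones carrying a lamin A-EGFP splicing minigene plus DsRed2 were seeded at 600 cells/well in Opti-MEM with 2% FBS, pin-dosed and incubated 48 h at 37°C. Acumen cytometry (488 nm) gave the GFP/RFP total-intensity ratio.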
Luc counter – Counterscreen for Luciferase (Kinase-Glo TM) Inhibition; actives 0.28% (n = 200,000); AID 1379, 2008; Kinase-Glo luciferase, ATP luminescence, 8 min; Luciferin 4-monooxygenase (Photuris pensylvanica), Q27757; Potency, µM (highest dose often 38.3 µM), most hits filed as inhibitors; active = well fitted curve in the direction sought with a large enough effect; inconclusive = small, poorly fitted or top-dose-only effect, or another doubt; inactive = no such curve, though single readings can be large; an effect the other way counts as inactive or inconclusive; note: nearly all actives have a fitted effect of over 60% in size
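Kinase-Glo luciferase light output from ATP and luciferin was measured with 10 uM ATP, within the enzyme's linear range. Buffer: 50 mM imidazole pH 7.2, 50 mM KCl, 7 mM MgCl2, 0.01% Tween 20, 0.05% BSA; luminescence read after 8 min at ambient temperature.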
Hits are given with their value; ! = repeats disagree; [ ] = another dose, or the depositor's remark. Rows were chosen to be rich in hits. Some 9% of all compounds tested hit in one or more screens of this group. Unless noted, calls come from the whole dose curve; as a rule, active = well fitted inhibition curve with a large enough effect (not every such curve was filed as active); inconclusive = small, poorly fitted or top-dose-only effect, or another doubt; inactive = no such curve, though single readings can be large or run the other way.

Screening O=c1[nH]c(=O)n(CCc2ccc(F)cc2)c(O)c1C=NCc1ccc2c(c1)OCO2 returned IMPase Li cell inactive, HPGD block inconclusive, ALDH1A1 inh inactive, Lamin A splicing inactive and Luc counter inactive.
For CC(Cc1cccc(C(F)(F)F)c1)NCCCc1ccccc1 (stereo unspecified) the results were IMPase Li cell inactive and ALDH1A1 inh inactive.
`C[C@H]1C[C@H](C)C(=O)[C@@H]([C@H](O)CC2CC(=O)NC(=O)C2)C1` gave IMPase Li cell inactive, HPGD block inactive, ALDH1A1 inh inactive and Luc counter inactive.
N#CC(C#N)=Cc1ccc(N2CCCC2)cc1 was read as IMPase Li cell inactive, ALDH1A1 inh 10µM and Luc counter inactive.
Cc1cc(Cl)ccc1OCCCC(=O)NCc1cccs1 was read as IMPase Li cell inactive, HPGD block 32µM, ALDH1A1 inh inactive, Lamin A splicing inactive and Luc counter inactive.
`N#CC(=Cc1ccc(O)c(O)c1)C(N)=S` gave IMPase Li cell inactive, HPGD block 28µM, ALDH1A1 inh 0.79µM, Lamin A splicing inconclusive and Luc counter inactive.
For COC[C@H]1OC(=O)c2coc3c2[C@@]1(C)C1=C(C3=O)C2CCC(=O)[C@@]2(C)C[C@H]1OC(C)=O (stereo partly specified) the results were IMPase Li cell inactive, HPGD block 35µM!, ALDH1A1 inh 28µM!, Lamin A splicing inconclusive and Luc counter inactive.
`COc1ccc(NC(=O)N2CCC3(CC2)OCCO3)cc1OC` gave IMPase Li cell inactive, HPGD block inactive, ALDH1A1 inh inactive, Lamin A splicing inactive and Luc counter inactive.
COc1ccc(C2C(C(=O)N3CCC4(CC3)OCCO4)c3cc(OC)c(OC)cc3C(=O)N2C)cc1 (stereo unspecified) was read as IMPase Li cell inactive, HPGD block inactive, ALDH1A1 inh 14µM, Lamin A splicing inactive and Luc counter inactive.
`Oc1ccc(/C=N/NP(=S)(c2ccccc2)c2ccccc2)cc1` gave IMPase Li cell inactive, HPGD block 32µM, ALDH1A1 inh 20µM, Lamin A splicing inactive and Luc counter inactive.
`COc1cccc(N2C(=O)NC(=O)/C(=C/c3ccc4c5c(cccc35)CC4)C2=O)c1` gave IMPase Li cell inactive, HPGD block inconclusive, ALDH1A1 inh inconclusive, Lamin A splicing inactive and Luc counter inactive.
CN(C)c1ccc(C=C(C#N)C#N)cc1 was read as IMPase Li cell inactive, HPGD block inactive, ALDH1A1 inh 28µM, Lamin A splicing inactive and Luc counter inactive.
O=C(O)Cc1ccc([N+](=O)[O-])cc1[N+](=O)[O-] was read as IMPase Li cell inactive, HPGD block inactive, ALDH1A1 inh inactive[13.5 µM] and Luc counter inactive[7.66 µM].
O=c1[nH]sc2cc(F)ccc12 was read as IMPase Li cell inactive, ALDH1A1 inh 1.4µM, Lamin A splicing inconclusive and Luc counter inactive.
For Cc1ccc(-n2nc(C)c3c2OC(N)=C(C#N)C3c2cccs2)cc1 (stereo unspecified) the results were IMPase Li cell inactive, HPGD block inactive, ALDH1A1 inh 13µM, Lamin A splicing inactive and Luc counter inactive.
`CC(C)(C)c1cc(O)ccc1O` gave IMPase Li cell inactive, HPGD block inactive, ALDH1A1 inh 3.5µM, Lamin A splicing inconclusive and Luc counter inactive[7.66 µM].
Cc1ccccc1-n1c(O)c(/C=C2/C(c3ccccc3)=Nc3ccccc32)c(=O)[nH]c1=O was read as IMPase Li cell inactive, HPGD block 28µM, ALDH1A1 inh inconclusive, Lamin A splicing inconclusive and Luc counter inactive.
Screening CCC(=NCc1ccc2c(c1)OCO2)c1c(O)n(C2CCCCC2)c(=O)[nH]c1=O returned IMPase Li cell inactive, HPGD block inactive, ALDH1A1 inh 13µM, Lamin A splicing inactive and Luc counter inactive.
CCN(CC)C(=O)c1ccc(NC(=O)COc2ccc([N+](=O)[O-])cc2Cl)cc1 was read as IMPase Li cell inactive, HPGD block 0.5µM, ALDH1A1 inh inactive, Lamin A splicing inconclusive and Luc counter inactive.
Screening COc1ccc(N=Nc2c(O)[nH]c(=S)[nH]c2=O)cc1 returned IMPase Li cell inactive, ALDH1A1 inh inactive, Lamin A splicing inactive[9.22 µM] and Luc counter inconclusive.
Screening COc1ccc(OC)c(N2C(=O)NC(=O)/C(=C\c3ccc([N+](=O)[O-])s3)C2=O)c1 returned IMPase Li cell inactive, ALDH1A1 inh 25µM, Lamin A splicing inactive and Luc counter inactive.
For COc1ccc(CCn2c(O)c(C=NCc3ccc4c(c3)OCO4)c(=O)[nH]c2=O)cc1OC the results were IMPase Li cell inactive, HPGD block inactive, ALDH1A1 inh 5µM, Lamin A splicing inactive and Luc counter inactive.
`COc1cc2c(cc1O)-c1c(O)c(OC)cc3c1[C@H](C2)N(C)CC3` gave IMPase Li cell inactive, HPGD block inconclusive, ALDH1A1 inh inconclusive and Luc counter inactive.
For CC(C)[C@H](CO)Nc1nc(Nc2cccc(Cl)c2)c2ncn(C(C)C)c2n1 the results were IMPase Li cell inactive, HPGD block inactive, ALDH1A1 inh inconclusive and Luc counter inactive.
`Cc1ccc(S(=O)(=O)NCC2CCC(C(=O)NCCCN3CCOCC3)CC2)cc1` (stereo unspecified) gave IMPase Li cell inactive, HPGD block inactive, ALDH1A1 inh 22µM, Lamin A splicing inactive and Luc counter inactive.
C=CCN1C(=O)NC(=O)/C(=C/c2ccc(N(C)C)c(Br)c2)C1=O was read as IMPase Li cell inactive, ALDH1A1 inh 13µM, Lamin A splicing inconclusive and Luc counter inactive.
CN(CC(=O)N[C@H](CO)Cc1ccccc1)C(=O)[C@H](CCS(C)=O)NC(=O)[C@@H](N)Cc1ccc(O)cc1 (stereo partly specified) was read as IMPase Li cell inactive and ALDH1A1 inh inactive.
`O=C(c1cc(C(=O)NCc2ccccc2)c(=O)n(Cc2ccccc2)c1)c1cc(Cl)ccc1O` gave IMPase Li cell inactive, HPGD block 16µM, ALDH1A1 inh inconclusive, Lamin A splicing inconclusive and Luc counter inactive.
For Cc1cc(OCCCC(=O)NCc2cccs2)ccc1Cl the results were IMPase Li cell inactive, HPGD block inactive, ALDH1A1 inh inactive, Lamin A splicing inconclusive and Luc counter inactive.
For Fc1ccc(C(OCCN2CCN(C/C=C/c3ccccc3)CC2)c2ccc(F)cc2)cc1 the results were IMPase Li cell inactive and ALDH1A1 inh inactive.
`C[N+](=O)[O-]` gave IMPase Li cell inactive, HPGD block inactive and ALDH1A1 inh inactive.
COc1cc2ccccc2c2cc([N+](=O)[O-])oc12 was read as IMPase Li cell inactive, HPGD block inactive, ALDH1A1 inh inactive[13.5 µM] and Luc counter inactive[7.66 µM].
`Cc1[nH]c2ccccc2c1/C=N/O` gave IMPase Li cell inactive, HPGD block 13µM, ALDH1A1 inh inactive, Lamin A splicing inactive and Luc counter inactive.
Screening COC(=O)Nc1cccc(OC(=O)Nc2cccc(C)c2)c1 returned IMPase Li cell inactive, HPGD block inactive and ALDH1A1 inh inconclusive.
`Cc1ccc(N2C(=O)NC(=O)/C(=C/c3cnn(-c4ccc(C)cc4)c3)C2=O)cc1` gave IMPase Li cell inactive, HPGD block inconclusive, ALDH1A1 inh 2.5µM, Lamin A splicing inactive and Luc counter inactive.
